# Inconclusive results are not listed. Activity calls are given as the source filed them. The call rests on the fitted dose curve.
# Target: Polyunsaturated fatty acid lipoxygenase ALOX15 (Homo sapiens) (UniProt P16050)
# Assay: Inhibitors of 12-hLO (12-human lipoxygenase): 15hLO-1 Cuvette-Based Inhibition Counterscreen Assay for 12hLO Followup Compounds
# Conditions: purified 15hLO-1, UV 234 nm product formation
# Method: Human lipoxygenase 15hLO-1 is a member of the closely related lipoxygenase family of enzymes which catalyze the site-specific oxidation of arachidonic acid to various hormone precursor molecules and as such is a candidate for drug development in a variety of disease areas, such as cancer and inflammation. The enzyme activity of 15hLO-1 was determined by a direct measurement of product formation by monitoring the absorbance at 234 nm in a 2 mL cuvette. IC50 values of inhibitors were obtained by measuring the enzymatic rate at a variety of concentrations (Carroll et al, Segraves et al). A purified preparation of human 15hLO-1 was supplied by Professor Ted Holman, University of California, Santa Cruz. This assay was run against 12hLO followup compounds with the goal of identifying selective 12hLO inhibitors. Assay Provider: Holman, T.R., University of California, Santa Cruz Screening Center PI: Austin, Christopher P. Screening Center: NIH Chemical Genomics Center
# For control experiments, 2 mL of substrate buffer (10 uM arachidonic acid / 25 mM HEPES / 0.01% (v/v) Triton X-100, pH 8.0) was aliquoted in a cuvette with a magnetic stir bar. After equilibrium was ensured, an aliquot of inhibitor solvent was added (DMSO), and equilibrium was once again assured. […] 3; No change in absorbance ensured. […] 5; No change in absorbance ensured. […]
# Sequence of Polyunsaturated fatty acid lipoxygenase ALOX15 (Homo sapiens) (P16050 whole entry, looked up): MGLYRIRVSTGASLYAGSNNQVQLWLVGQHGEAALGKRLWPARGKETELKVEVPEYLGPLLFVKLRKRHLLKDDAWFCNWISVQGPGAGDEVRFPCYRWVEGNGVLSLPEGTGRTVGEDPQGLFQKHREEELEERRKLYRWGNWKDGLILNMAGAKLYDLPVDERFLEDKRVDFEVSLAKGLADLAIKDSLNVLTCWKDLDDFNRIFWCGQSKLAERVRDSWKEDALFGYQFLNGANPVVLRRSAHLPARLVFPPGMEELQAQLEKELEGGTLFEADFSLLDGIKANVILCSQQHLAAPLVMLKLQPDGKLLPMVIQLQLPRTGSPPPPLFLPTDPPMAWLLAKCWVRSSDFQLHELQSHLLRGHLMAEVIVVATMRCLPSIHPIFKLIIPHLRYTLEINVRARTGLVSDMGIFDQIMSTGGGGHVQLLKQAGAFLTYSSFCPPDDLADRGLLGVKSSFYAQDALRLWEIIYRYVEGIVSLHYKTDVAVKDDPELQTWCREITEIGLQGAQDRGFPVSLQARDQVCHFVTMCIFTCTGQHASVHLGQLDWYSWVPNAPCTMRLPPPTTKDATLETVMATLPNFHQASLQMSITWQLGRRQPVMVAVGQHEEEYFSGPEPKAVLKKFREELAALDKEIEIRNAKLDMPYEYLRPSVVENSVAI
smiles,measurement,value
CC(Oc1ccc(Cl)cc1Cl)C(=O)Nc1ccc(S(=O)(=O)Nc2cnc3ccccc3n2)cc1 (stereo unspecified),Potency,30.8 µM (active)
